Test results reported in PubChem BioAssay (EPA / NIEHS).
“And” between values parts separate entries of the source, which are not always exact repeats. Equal entries are not always repeated. Records with an inconclusive call do not appear. The source made the active and inactive calls. Rule for the calls, unless noted: active = hit-call score of the fitted dose curve at least 0.9, where 1 is the maximum; inactive = score below 0.9.

Legend:
[1] = target: Oxysterols receptor LXR-alpha (Homo sapiens) (UniProt Q13133); experiment: ATG_LXRa_TRANS: Attagene TRANS-FACTORIAL HepG2 Assay for human Liver X Receptor alpha (LXRa) (AID 2282980; active = hit-call score of the fitted dose curve at least 0.9, where 1 is the maximum); settings: HepG2 Attagene TRANS reporter, LXRa transactivation
How it was run: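 Transfect HepG2 with GAL4-UAS multiplex reporter constructs (TRANS format, chimeric receptor-GAL4); treat 24 h; extract RNA, reverse-transcribe, PCR-amplify, FAM-label, HpaI-digest; resolve fragments by capillary electrophoresis. Upward response vs DMSO.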

[2] = target: Oxysterols receptor LXR-beta (Homo sapiens) (UniProt P55055); experiment: ATG_LXRb_TRANS: Attagene TRANS-FACTORIAL HepG2 Assay for human Liver X Receptor beta (LXRb) (AID 2282981; active = hit-call score of the fitted dose curve at least 0.9, where 1 is the maximum); settings: HepG2 Attagene TRANS GAL4-LXRb reporter, mRNA
How it was run: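 Cells: HepG2, transiently transfected with GAL4-UAS reporter units plus LXRb-Gal4 fusion. Treatment: 24 h. Detection: reporter mRNA by RT-PCR, 6-FAM labelling, HpaI digestion, capillary electrophoresis.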

[3] = target: Hepatocyte nuclear factor 4-alpha (Homo sapiens) (UniProt P41235); experiment: ATG_HNF4a_TRANS: Attagene TRANS-FACTORIAL HepG2 Assay for human Hepatocyte Nuclear Factor 4 alpha (HNF4a) (AID 2282982; active = hit-call score of the fitted dose curve at least 0.9, where 1 is the maximum); settings: HepG2 HNF4a transactivation reporter, mRNA readout
How it was run: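 Transfected HepG2 reporter cells are dosed for 24 h; reporter RNA is reverse-transcribed, amplified, fluorescently labelled and HpaI-digested before CE sizing. Positive-direction fit against DMSO.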

[4] = ATG_M_06_TRANS: Attagene TRANS-FACTORIAL HepG2 Assay for M06 Transcription Factor (Internal Marker) (AID 2282983; active = hit-call score of the fitted dose curve at least 0.9, where 1 is the maximum); settings: HepG2 Attagene TRANS M06 internal marker reporter
How it was run: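 Transfect HepG2 with MRTUs → dose compounds 24 h → isolate RNA, oligo(dT) RT → PCR with reporter primers → 6-FAM primer extension → HpaI digest → CE fragment analysis. Positive direction vs DMSO.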

[5] = ATG_M_32_TRANS: Attagene TRANS-FACTORIAL HepG2 Assay for M32 Transcription Factor (Internal Marker) (AID 2282984; active = hit-call score of the fitted dose curve at least 0.9, where 1 is the maximum;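 note: transcript level of a background control reporter unit measured by RT-PCR and capillary electrophoresis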); settings: HepG2 Attagene TRANS M32 internal marker reporter
How it was run: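 Using transiently transfected HepG2 cells exposed to test chemicals for 24 h, reporter transcripts are converted to labelled cDNA fragments and quantified by capillary electrophoresis. DMSO defines the activity baseline.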

[6] = target: Nuclear receptor subfamily 4 group A member 2 (Homo sapiens) (UniProt P43354); experiment: ATG_NURR1_TRANS: Attagene TRANS-FACTORIAL HepG2 Assay for human Nuclear Receptor Related Protein 1 (NURR1) (AID 2282985; active = hit-call score of the fitted dose curve at least 0.9, where 1 is the maximum); settings: HepG2 Attagene TRANS reporter, mRNA readout
How it was run: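 Cells: HepG2, transiently transfected. Exposure: 24 h. Detection: fluorescence of labelled RT-PCR products separated by capillary electrophoresis; upward fit versus DMSO.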

[7] = target: Transcriptional activator Myb (Homo sapiens) (UniProt P10242); experiment: ATG_Myb_CIS: Attagene CIS-FACTORIAL HepG2 Assay for human Myeloblastosis (Myb) Proto-Oncogene Transcription Factor (AID 2282986); settings: HepG2 Attagene CIS-FACTORIAL Myb reporter transcription; actives raise or lower the signal
How it was run: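 Reporter mRNA is quantified by RT-PCR and capillary electrophoresis 24 h after dosing HepG2 cells transfected with cis-regulated reporter units, which track endogenous transcription factor activity. Gain and loss of signal are fitted versus DMSO baseline.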

[8] = target: Nuclear respiratory factor 1 (Homo sapiens) (UniProt Q16656); experiment: ATG_NRF1_CIS: Attagene CIS-FACTORIAL HepG2 Assay for human Nuclear Respiratory Factor 1 (NRF1) Orphan Gene (AID 2282987); settings: HepG2 NRF1 cis-element reporter, Attagene multiplex; actives raise or lower the signal
How it was run: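 Endogenous NRF1-driven reporter transcription in transfected HepG2 cells after 24 h treatment. Readout: RT-PCR products, 6-FAM labelled and resolved by capillary electrophoresis; changes fitted both directions relative to DMSO.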

[9] = ATG_NFI_CIS: Attagene CIS-FACTORIAL HepG2 Assay for human Nuclear Factor I (NFI) (AID 2282989); settings: HepG2 cis-regulatory reporter, NFI response element transcription; actives raise or lower the signal
How it was run: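 HepG2, transient MRTU, 24 h exposure; RNA→cDNA→PCR→FAM label→HpaI→CE fluorescence. Bidirectional fit, DMSO = baseline.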

[10] = target: Myc proto-oncogene protein (Homo sapiens) (UniProt P01106); experiment: ATG_Myc_CIS: Attagene CIS-FACTORIAL HepG2 Assay for human Myelocytomatosis (Myc) Proto-Oncogene Transcription Factor (AID 2282990); settings: HepG2, Attagene cis-reporter transcription factor activity; actives raise or lower the signal
How it was run: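 HepG2, transient MRTU transfection (cis promoters, endogenous TFs); 24 h dosing; TriZol RNA → oligo(dT) RT → PCR → 6-FAM primer extension → HpaI cut → CE. Bidirectional fit vs DMSO.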

[11] = ATG_NF_kB_CIS: Attagene CIS-FACTORIAL HepG2 Assay for human Nuclear Factor Kappa B (NF-kB) (AID 2282991); settings: HepG2 Attagene cis-factorial NF-kB reporter mRNA; actives raise or lower the signal
How it was run: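 Readout is reporter transcript level, gain or loss versus DMSO, measured 24 h post-dose via RT-PCR, fluorescent labelling and capillary electrophoresis. Human HepG2 liver cells carried transiently transfected CIS reporter constructs reflecting endogenous factors.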

[12] = ATG_NRF2_ARE_CIS: Attagene CIS-FACTORIAL HepG2 Assay for human Nuclear Factor Erythroid 2 Related Factor 2 (NFR2) response to Antioxidant Response Elements (ARE) (AID 2282992); settings: HepG2 Attagene ARE/NRF2 reporter, transcription factor activity; actives raise or lower the signal;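 for AC50: reporter mRNA level measured by RT-PCR and capillary electrophoresis fluorescence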
How it was run: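 Transient MRTU transfection of HepG2; 24 h compound exposure; TriZol RNA, RT with oligo(dT), PCR, 6-FAM primer extension, HpaI cut, CE. Bidirectional fit vs DMSO.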

[13] = ATG_Oct_MLP_CIS: Attagene CIS-FACTORIAL HepG2 Assay for human Octamer-Binding Transcription Factor (Oct) (AID 2282993); settings: HepG2 Attagene cis-factorial Oct reporter, mRNA; actives raise or lower the signal
How it was run: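 Multiplexed cis-reporter assay in human liver HepG2 cells, 24 h incubation. Reporter RNA amplified and labelled, then resolved by capillary electrophoresis; DMSO serves as negative control and baseline.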

[14] = target: Cellular tumor antigen p53 (Homo sapiens) (UniProt P04637); experiment: ATG_p53_CIS: Attagene CIS-FACTORIAL HepG2 Assay for human p53 Transcription Factor (AID 2282994); settings: HepG2 p53 cis-element reporter, Attagene mRNA; actives raise or lower the signal
How it was run: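 HepG2, transient MRTU transfection (cis promoter elements, endogenous TFs); 24 h dosing; RNA isolation, RT-PCR, 6-FAM primer extension, HpaI digest, CE fluorescence; bidirectional fit vs DMSO.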

[15] = BSK_3C_TissueFactor: BioMAP Diversity Plus: 3C Assay for Tissue Factor Biomarker Activity (AID 2282997); settings: BioMAP 3C HUVEC, tissue factor biomarker readout; actives raise or lower the signal
How it was run: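 ELISA read-out of Tissue Factor levels on human umbilical vein endothelium collected 24 h after chemical dosing. Gain or loss of signal was fitted relative to DMSO.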

[16] = BSK_3C_uPAR: BioMAP Diversity Plus: 3C Assay for Urokinase-type plasminogen activator receptor (uPAR) Biomarker Activity (AID 2282998); settings: BioMAP 3C HUVEC, uPAR biomarker ELISA; actives raise or lower the signal
How it was run: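 Dose primary human umbilical vein endothelial cells, incubate 24 h, measure cell-surface uPAR by ELISA, then fit the signal in both directions against the DMSO negative control.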

[17] = BSK_3C_VCAM1: BioMAP Diversity Plus: 3C Assay for Vascular cell adhesion molecule 1 (VCAM1) Biomarker Activity (AID 2282999); settings: BioMAP 3C HUVEC, VCAM1 ELISA, cytokine-stimulated; actives raise or lower the signal
How it was run: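 Endothelial cells from human umbilical vein are treated with test chemical. At 24 h, VCAM-1 is measured by ELISA, and responses in either direction are fitted relative to DMSO.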

[18] = BSK_4H_Eotaxin3: BioMAP Diversity Plus: 4H Assay for Eotaxin 3 Biomarker Activity (AID 2283000); settings: primary human endothelial cells (HUVEC); actives raise or lower the signal;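 for outcome: CCL26 protein level quantified by ELISA in parallel with SRB cytotoxicity check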
How it was run: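 Chemicals were added to human umbilical vein endothelium cultures, and Eotaxin-3 was quantified by ELISA at 24 h. Values were derived by bidirectional fitting with DMSO serving as negative control and activity baseline.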

[19] = target: human Peroxisome Proliferator-activated Receptor alpha (PPARa), PPARA (gene 5465) (UniProt Q07869); experiment: ATG_PPARa_TRANS: Attagene TRANS-FACTORIAL HepG2 Assay for human Peroxisome Proliferator-activated Receptor alpha (PPARa) (AID 2283001; active = hit-call score of the fitted dose curve at least 0.9, where 1 is the maximum)
How it was run: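 Reporter transcripts from GAL4-UAS units in transfected HepG2 were quantified 24 h after dosing. Detection used reverse transcription, PCR, fluorescent primer extension and capillary electrophoresis, with DMSO as baseline.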

[20] = target: Bile acid receptor (Homo sapiens) (UniProt Q96RI1); experiment: ATG_FXR_TRANS: Attagene TRANS-FACTORIAL HepG2 Assay for Farnesoid X Receptor (FXR) (AID 2282979; active = hit-call score of the fitted dose curve at least 0.9, where 1 is the maximum;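 note: hits raise reporter mRNA above DMSO so AC50 marks FXR activation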); settings: HepG2 Attagene TRANS FXR-GAL4 reporter transcription
How it was run: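 Transient transfection of HepG2 with multiplexed GAL4-UAS reporter units; exogenous FXR-GAL4 chimera. Dose 24 h → TriZol RNA → oligo(dT) RT → PCR, 6-FAM primer extension, HpaI cut → CE. Gain vs DMSO.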

Nuclear receptor subfamily 4 group A member 2 (Homo sapiens), sequence (P43354 whole entry, looked up): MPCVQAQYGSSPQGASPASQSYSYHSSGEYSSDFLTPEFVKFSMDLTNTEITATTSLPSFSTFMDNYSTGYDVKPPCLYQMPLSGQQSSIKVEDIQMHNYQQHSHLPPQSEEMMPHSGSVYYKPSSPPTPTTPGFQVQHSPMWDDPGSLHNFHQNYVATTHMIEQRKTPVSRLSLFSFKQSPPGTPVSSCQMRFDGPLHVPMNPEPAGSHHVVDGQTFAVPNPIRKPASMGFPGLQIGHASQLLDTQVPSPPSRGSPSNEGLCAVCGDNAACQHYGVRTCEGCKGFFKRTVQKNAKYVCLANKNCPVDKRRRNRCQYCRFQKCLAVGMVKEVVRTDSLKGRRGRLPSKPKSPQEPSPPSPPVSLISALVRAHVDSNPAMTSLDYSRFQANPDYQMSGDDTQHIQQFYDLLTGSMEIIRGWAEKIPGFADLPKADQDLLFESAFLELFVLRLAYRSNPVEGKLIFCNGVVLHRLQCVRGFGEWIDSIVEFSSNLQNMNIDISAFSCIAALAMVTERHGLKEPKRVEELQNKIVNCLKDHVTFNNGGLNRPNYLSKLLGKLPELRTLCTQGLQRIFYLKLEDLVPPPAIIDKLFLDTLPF
Nuclear respiratory factor 1 (Homo sapiens), sequence (Q16656 whole entry, looked up): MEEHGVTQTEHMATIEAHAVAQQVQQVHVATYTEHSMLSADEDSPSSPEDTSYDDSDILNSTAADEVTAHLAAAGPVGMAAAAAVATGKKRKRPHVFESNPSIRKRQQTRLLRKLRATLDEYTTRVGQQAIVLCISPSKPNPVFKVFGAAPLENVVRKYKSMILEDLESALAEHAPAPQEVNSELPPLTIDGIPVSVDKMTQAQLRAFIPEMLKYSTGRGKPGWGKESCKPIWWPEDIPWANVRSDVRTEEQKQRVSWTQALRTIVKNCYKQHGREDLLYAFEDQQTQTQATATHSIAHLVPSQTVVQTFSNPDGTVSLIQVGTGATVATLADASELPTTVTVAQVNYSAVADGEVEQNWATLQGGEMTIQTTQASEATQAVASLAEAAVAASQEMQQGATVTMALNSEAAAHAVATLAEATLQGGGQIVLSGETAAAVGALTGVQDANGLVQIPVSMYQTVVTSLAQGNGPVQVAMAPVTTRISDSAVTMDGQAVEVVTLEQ
Cellular tumor antigen p53 (Homo sapiens), sequence (P04637 whole entry, looked up): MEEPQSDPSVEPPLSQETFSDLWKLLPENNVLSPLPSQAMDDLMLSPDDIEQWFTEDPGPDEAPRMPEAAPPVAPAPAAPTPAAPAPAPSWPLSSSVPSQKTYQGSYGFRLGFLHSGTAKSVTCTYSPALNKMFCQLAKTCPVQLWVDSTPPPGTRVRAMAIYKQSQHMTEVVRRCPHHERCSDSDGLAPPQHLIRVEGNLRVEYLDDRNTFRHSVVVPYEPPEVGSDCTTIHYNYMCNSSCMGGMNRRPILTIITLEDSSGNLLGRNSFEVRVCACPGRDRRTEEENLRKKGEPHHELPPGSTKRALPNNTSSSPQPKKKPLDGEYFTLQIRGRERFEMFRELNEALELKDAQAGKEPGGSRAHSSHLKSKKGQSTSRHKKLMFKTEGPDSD
Transcriptional activator Myb (Homo sapiens), sequence (P10242 whole entry, looked up): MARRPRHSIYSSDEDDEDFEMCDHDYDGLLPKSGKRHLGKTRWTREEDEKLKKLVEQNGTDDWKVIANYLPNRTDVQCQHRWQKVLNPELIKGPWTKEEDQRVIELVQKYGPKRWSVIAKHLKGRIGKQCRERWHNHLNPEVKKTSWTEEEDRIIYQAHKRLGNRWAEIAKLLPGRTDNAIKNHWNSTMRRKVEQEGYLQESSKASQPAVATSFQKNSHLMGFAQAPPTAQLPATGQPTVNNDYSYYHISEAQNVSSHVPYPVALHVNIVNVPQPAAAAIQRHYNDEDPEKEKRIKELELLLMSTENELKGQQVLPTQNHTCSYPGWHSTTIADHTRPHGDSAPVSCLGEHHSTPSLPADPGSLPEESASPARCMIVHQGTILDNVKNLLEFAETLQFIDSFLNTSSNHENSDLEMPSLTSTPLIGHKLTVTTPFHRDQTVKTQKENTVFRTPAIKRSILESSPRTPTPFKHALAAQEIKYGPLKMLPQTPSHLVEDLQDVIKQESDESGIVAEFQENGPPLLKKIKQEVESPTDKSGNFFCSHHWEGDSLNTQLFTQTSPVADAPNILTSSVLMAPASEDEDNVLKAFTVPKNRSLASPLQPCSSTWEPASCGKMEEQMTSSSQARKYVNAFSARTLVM
Bile acid receptor (Homo sapiens), sequence (Q96RI1 whole entry, looked up, the tested form may be a part): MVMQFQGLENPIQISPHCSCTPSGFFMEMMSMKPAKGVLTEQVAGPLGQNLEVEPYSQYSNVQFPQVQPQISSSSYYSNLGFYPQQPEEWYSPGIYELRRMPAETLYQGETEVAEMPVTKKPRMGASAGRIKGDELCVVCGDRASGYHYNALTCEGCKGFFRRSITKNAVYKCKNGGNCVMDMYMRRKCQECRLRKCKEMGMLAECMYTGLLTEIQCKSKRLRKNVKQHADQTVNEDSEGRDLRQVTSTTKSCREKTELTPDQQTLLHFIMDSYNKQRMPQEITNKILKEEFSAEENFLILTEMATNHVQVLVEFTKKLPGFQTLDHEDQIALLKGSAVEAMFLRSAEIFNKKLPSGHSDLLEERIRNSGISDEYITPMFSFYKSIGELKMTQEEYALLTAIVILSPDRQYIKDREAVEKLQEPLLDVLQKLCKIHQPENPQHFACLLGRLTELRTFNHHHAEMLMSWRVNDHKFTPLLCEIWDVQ
Oxysterols receptor LXR-alpha (Homo sapiens), sequence (Q13133 whole entry, looked up, the tested form may be a part): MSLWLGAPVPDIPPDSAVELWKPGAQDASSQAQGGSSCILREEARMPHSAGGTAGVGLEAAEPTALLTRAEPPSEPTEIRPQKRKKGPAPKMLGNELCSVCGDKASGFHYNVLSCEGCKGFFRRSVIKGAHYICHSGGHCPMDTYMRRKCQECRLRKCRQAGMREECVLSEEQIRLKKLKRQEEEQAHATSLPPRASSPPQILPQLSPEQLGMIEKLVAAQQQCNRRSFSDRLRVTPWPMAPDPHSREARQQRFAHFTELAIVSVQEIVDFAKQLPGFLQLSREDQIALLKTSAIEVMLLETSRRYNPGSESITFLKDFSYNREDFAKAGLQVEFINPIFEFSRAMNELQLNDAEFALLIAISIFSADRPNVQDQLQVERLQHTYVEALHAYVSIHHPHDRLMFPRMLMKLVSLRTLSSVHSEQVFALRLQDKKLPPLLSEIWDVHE
Oxysterols receptor LXR-beta (Homo sapiens), sequence (P55055 whole entry, looked up, the tested form may be a part): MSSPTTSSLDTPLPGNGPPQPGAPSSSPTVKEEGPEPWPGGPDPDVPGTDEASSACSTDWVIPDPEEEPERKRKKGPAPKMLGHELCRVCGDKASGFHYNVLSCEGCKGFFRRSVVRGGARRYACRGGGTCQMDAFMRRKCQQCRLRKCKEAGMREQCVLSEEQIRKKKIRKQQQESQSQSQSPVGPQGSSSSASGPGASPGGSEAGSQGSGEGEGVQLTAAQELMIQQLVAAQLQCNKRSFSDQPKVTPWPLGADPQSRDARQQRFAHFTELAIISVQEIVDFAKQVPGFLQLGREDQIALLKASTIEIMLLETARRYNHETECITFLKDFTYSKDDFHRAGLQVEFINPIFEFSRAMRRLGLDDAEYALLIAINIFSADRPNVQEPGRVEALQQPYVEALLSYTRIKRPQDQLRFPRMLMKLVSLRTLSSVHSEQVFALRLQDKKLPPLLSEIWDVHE
Myc proto-oncogene protein (Homo sapiens), sequence (P01106 whole entry, looked up): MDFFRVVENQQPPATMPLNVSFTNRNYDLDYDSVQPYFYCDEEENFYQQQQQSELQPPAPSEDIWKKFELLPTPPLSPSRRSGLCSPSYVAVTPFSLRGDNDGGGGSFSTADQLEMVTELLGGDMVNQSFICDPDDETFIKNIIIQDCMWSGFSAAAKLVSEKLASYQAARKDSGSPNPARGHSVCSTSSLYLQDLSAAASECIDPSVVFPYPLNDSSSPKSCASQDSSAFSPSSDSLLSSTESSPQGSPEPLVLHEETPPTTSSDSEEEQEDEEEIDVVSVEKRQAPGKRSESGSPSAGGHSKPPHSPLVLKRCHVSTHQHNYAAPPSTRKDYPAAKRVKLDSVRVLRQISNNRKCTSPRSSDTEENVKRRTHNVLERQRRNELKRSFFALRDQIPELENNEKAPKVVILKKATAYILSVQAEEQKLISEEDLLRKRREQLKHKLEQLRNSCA
human Peroxisome Proliferator-activated Receptor alpha (PPARa), PPARA (gene 5465), sequence (Q07869 whole entry, looked up, the tested form may be a part): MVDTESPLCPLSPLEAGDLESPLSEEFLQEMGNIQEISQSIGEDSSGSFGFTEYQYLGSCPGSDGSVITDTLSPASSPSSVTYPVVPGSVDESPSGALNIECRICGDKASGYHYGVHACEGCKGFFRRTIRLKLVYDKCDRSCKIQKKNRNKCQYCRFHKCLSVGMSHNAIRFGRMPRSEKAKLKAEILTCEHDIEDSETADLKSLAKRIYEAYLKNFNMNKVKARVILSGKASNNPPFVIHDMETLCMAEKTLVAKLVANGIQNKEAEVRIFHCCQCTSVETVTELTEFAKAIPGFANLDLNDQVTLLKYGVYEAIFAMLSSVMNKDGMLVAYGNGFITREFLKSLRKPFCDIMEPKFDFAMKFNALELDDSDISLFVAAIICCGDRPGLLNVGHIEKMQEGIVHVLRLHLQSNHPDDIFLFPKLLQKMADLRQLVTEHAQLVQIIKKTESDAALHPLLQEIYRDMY
Hepatocyte nuclear factor 4-alpha (Homo sapiens), sequence (P41235 whole entry, looked up): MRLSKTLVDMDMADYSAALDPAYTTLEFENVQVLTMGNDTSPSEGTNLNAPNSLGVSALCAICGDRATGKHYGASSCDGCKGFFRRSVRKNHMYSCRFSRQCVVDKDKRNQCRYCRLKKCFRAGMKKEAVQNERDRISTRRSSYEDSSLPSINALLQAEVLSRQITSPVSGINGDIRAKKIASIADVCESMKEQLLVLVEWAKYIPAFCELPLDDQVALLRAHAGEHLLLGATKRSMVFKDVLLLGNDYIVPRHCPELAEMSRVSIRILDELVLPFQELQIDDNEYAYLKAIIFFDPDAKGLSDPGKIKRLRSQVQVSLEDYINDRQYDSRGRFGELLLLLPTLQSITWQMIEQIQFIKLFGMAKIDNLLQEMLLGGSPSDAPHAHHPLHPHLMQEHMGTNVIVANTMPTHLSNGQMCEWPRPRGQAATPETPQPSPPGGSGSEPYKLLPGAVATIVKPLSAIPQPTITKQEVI

CCOC(=O)CC(SP(=S)(OC)OC)C(=O)OCC (stereo not given)
outcome [1]: inactive
outcome [2]: inactive
outcome [3]: inactive
outcome [4]: inactive
outcome [5]: inactive
outcome [6]: inactive
outcome [7]: inactive
outcome [8]: inactive
outcome [9]: inactive
outcome [10]: inactive
outcome [11]: inactive
AC50 [12]: 25.1 µM (active) and 19.6 µM (active)
AC50 [13]: 133 µM (active) and 24 µM (active)
outcome [14]: inactive
outcome [15]: inactive
AC50 [16]: 5.14 µM (active)
outcome [17]: inactive
outcome [18]: inactive
outcome [19]: inactive

COC(=O)N(OC)c1ccccc1COc1ccn(-c2ccc(Cl)cc2)n1
outcome [20]: inactive
outcome [1]: inactive
outcome [2]: inactive
outcome [3]: inactive
outcome [4]: inactive
outcome [5]: inactive
outcome [7]: inactive
outcome [8]: inactive
outcome [9]: inactive
outcome [10]: inactive
AC50 [12]: 635 nM (active)
AC50 [13]: 702 nM (active)
outcome [14]: inactive
AC50 [16]: 20 µM (active)
outcome [17]: inactive
AC50 [18]: 18.3 µM (active)
outcome [19]: inactive

C=CC1(C)OC(=O)N(c2cc(Cl)cc(Cl)c2)C1=O (stereo not given)
outcome [20]: inactive
outcome [1]: inactive
outcome [3]: inactive
outcome [4]: inactive
outcome [5]: inactive
outcome [6]: inactive
outcome [7]: inactive
outcome [8]: inactive
outcome [9]: inactive
outcome [10]: inactive
outcome [11]: inactive
outcome [12]: inactive
outcome [13]: inactive
outcome [14]: inactive
outcome [16]: inactive
outcome [17]: inactive
outcome [18]: inactive
outcome [19]: inactive
